Calls of active or inactive are those of the source.

The target in one test is Albumin (Bos taurus) (UniProt P02769). The test can be described thus: compounds binding labelled BSA control protein – biochemical, small-molecule microarray, Alexa647 label, 635/667 nm fluorescence, artefact control for SMM control protein annotation, profiling panel (AID 1118).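 Note: score merges 667 nm emission intensity and signal-to-noise per printed compound spot.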 As to conditions: BSA-A647 binding, fluorescence 635 nm, higher = more signal.
Albumin (Bos taurus), sequence (P02769 whole entry, looked up): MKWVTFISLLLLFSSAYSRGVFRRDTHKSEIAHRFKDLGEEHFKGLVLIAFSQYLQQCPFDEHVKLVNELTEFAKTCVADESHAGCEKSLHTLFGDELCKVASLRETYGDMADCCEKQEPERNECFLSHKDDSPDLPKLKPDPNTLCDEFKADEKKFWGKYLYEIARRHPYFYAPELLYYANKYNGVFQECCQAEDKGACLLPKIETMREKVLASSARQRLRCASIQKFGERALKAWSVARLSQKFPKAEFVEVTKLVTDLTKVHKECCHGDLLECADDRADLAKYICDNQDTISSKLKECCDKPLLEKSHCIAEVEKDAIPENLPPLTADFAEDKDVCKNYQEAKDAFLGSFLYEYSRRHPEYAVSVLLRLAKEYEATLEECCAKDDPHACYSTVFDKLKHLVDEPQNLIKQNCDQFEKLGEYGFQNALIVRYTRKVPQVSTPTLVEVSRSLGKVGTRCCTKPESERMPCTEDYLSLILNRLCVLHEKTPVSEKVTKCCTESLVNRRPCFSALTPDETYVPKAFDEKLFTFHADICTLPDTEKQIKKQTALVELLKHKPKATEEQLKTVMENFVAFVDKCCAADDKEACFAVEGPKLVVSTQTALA
Test [1] can be described thus: probe aXIP binding to arrayed compounds – biochemical, NeuroSMM set, 635/667 nm fluorescence, primary screen (AID 1119).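 Note: probe is the protein aXip251-270 applied at 1 µg/mL to compound-printed slides; binding of probe to printed compounds measured as 667 nm fluorescence plus signal to noise.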 As to conditions: small-molecule microarray, higher = more signal, called active from +8 up or from −8 down.
Test [2] is described as follows: probe aNOTCH3 binding on compound microarray – biochemical, small-molecule microarray, 635/667 nm fluorescence, primary screen (AID 1120).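 Note: probe is a biotin-tagged antibody raised against NOTCH3 rather than NOTCH3 protein; score merges spot fluorescence near 667 nm with spot signal to noise.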 As to conditions: higher = more signal.
Test [3] in a line: probe aNOTCH2 binding on compound microarray – biochemical, small-molecule microarray, 635/667 nm fluorescence, primary screen (AID 1121).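 Note: score merges feature fluorescence read at 667 nm with its signal to noise.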 The conditions noted are these: higher = more signal.
The target in test [4] is Carbonic anhydrase 2 (Homo sapiens) (UniProt P00918). The experiment in a line: compounds binding carbonic anhydrase 2 – biochemical, small-molecule microarray, Alexa647-labelled CAII, profiling panel (AID 1122). The conditions noted are these: CAII-A647 binding fluorescence, higher = more signal.
Test [5] is described as follows: COS7 lysate on small-molecule microarray, probe aHis, 635 nm (AID 1123).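 Note: z-score combines 667nm fluorescence intensity with signal-to-noise per printed compound spot.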 The conditions noted are these: COS7 cell lysate, fluorescence, higher = more signal.
Test [6] can be described thus: probe aLAP1 signal on lysate-treated microarray – cell lysate, small-molecule microarray, COS7 lysate, primary screen (AID 1124).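 Note: lysate comes from COS7 cells expressing LAP1 and is applied at 0.3 µg/mL; score merges spot fluorescence near 667 nm with signal-to-noise over triplicate slides.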 As to conditions: probe aLAP1, fluorescence, higher = more signal.
The subject of the next test is Sam68 (KHDRBS1). The experiment in a line: compounds binding KHDRBS1 protein – biochemical, small-molecule microarray, 635 nm fluorescence, primary screen (AID 1125).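 Note: score merges 667 nm channel intensity with signal to noise over triplicate slides.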 The conditions noted are these: higher = more signal.
In test [7] the test system is Chordin-like protein 2 (CHRDL2). The test can be described thus: compounds binding chordin-like 2 – biochemical, small-molecule microarray, 635 nm fluorescence, primary screen (AID 1126).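 Note: printed compound slides probed with Chrdl2 protein at 4 µg/mL for 1 h at 4 C; score merges 667 nm emission intensity with signal to noise over three replicate slides.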 As to conditions: fluorescence 635 nm, higher = more signal.
The target in test [8] is Concanavalin-A (Canavalia ensiformis) (UniProt P02866). The test can be described thus: compounds binding concanavalin A lectin – biochemical, small-molecule microarray, Alexa647 label, 635 nm, artefact control for SMM control protein annotation, primary screen (AID 1127).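 Note: z combines 667 nm emission intensity with signal-to-noise across three replicate slides.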 The conditions noted are these: ConA-A647 binding fluorescence, higher = more signal.
Concanavalin-A (Canavalia ensiformis), sequence (P02866 whole entry, looked up): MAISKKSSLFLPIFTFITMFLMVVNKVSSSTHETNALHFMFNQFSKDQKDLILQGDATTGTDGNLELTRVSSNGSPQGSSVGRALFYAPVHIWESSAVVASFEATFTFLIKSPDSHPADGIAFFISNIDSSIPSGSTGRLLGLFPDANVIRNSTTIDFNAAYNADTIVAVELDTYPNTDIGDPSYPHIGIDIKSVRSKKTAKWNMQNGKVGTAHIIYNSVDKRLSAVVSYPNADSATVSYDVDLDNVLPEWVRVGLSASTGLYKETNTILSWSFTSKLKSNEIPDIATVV
Test [9] in a line: compounds binding Alexa647 anti-His antibody – biochemical, small-molecule microarray, 635 nm fluorescence, artefact control for SMM control protein annotation, primary screen (AID 1128).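 Note: score merges feature fluorescence with signal-to-noise for each printed compound spot.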 The conditions noted are these: higher = more signal.
The subject of test [10] is Human papillomavirus type 1a E7 protein (residues 1-88). The test can be described thus: HPV1a E7 small-molecule binders, primary screen, biochemical, small-molecule microarray, residues 1-88, 635 nm (AID 1129). As to conditions: small-molecule microarray binding, fluorescence 635 nm; higher = more signal.
The target of test [11] is Focal adhesion kinase 1 (Homo sapiens) (UniProt Q05397). The test can be described thus: PTK2 protein binding on printed compound slides – biochemical, small-molecule microarray, 635/667 nm fluorescence, BSA, DTT, primary screen (AID 1130).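 Note: composite of spot emission at 667 nm and signal to noise over triplicate slides.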 As to conditions: 635 nm fluorescence, higher = more signal.
Focal adhesion kinase 1 (Homo sapiens), sequence (Q05397 whole entry, looked up): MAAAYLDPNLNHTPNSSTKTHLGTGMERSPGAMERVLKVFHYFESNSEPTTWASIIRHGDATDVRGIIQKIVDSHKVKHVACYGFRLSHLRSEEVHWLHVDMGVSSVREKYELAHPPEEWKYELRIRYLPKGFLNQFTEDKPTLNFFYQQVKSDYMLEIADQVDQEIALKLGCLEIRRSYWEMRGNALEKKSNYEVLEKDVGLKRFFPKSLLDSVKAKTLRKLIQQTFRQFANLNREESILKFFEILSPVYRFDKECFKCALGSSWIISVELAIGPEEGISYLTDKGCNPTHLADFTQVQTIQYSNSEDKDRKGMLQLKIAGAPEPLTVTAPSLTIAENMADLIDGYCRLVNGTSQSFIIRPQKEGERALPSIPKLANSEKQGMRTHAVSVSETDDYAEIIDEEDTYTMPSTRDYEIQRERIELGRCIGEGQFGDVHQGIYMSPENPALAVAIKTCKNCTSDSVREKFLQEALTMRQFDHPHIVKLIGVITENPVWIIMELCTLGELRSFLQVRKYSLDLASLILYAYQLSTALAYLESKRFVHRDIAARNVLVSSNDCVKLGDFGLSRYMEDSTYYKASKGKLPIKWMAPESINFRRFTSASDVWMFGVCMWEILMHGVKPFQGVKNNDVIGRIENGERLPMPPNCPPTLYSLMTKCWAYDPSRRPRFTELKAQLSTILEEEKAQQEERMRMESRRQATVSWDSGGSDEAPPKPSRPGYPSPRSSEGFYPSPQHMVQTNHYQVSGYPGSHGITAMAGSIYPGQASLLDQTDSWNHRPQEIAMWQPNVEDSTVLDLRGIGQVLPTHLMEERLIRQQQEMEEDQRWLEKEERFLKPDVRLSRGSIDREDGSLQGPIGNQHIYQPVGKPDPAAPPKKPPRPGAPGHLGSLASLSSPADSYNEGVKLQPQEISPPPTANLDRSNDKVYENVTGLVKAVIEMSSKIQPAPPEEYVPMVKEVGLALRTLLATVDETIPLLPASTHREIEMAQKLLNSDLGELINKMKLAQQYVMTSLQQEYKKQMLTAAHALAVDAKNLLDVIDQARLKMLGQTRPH
Test [12] relates to Fibrinogen (Alexa647-labelled). The experiment in a line: Alexa647-fibrinogen binding to printed small molecules – biochemical, small-molecule microarray, 635/667 nm fluorescence, artefact control for SMM control-protein annotation, profiling panel (AID 1131).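 Note: z-score merges 667 nm fluorescence with per-spot signal-to-noise over triplicate slides.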 The conditions noted are these: fibrinogen-A647 binding fluorescence, higher = more signal.
Test [13] addresses Follistatin (Homo sapiens) (UniProt P19883). The test can be described thus: FST protein binding to printed compounds – biochemical, small-molecule microarray, 635/667 nm fluorescence, primary screen (AID 1132). As to conditions: 635 nm fluorescence, higher = more signal.
In test [14] the target is Fibroblast growth factor 2 (Homo sapiens) (UniProt P09038). The experiment in a line: basic fibroblast growth factor binding to printed compounds – biochemical, small-molecule microarray, 635/667 nm fluorescence, primary screen (AID 1133). The conditions noted are these: FGF2, fluorescence 635/667, higher = more signal.
Fibroblast growth factor 2 (Homo sapiens), sequence (P09038 whole entry, looked up): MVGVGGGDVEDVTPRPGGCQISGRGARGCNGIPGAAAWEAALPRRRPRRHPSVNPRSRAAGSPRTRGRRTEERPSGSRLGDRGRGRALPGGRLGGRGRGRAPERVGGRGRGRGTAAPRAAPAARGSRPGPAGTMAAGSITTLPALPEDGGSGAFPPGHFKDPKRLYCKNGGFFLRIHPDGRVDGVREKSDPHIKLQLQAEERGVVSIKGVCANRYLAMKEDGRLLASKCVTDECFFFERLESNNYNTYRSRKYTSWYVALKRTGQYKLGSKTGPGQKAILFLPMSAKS
Test [15] can be described thus: JC-1 mitochondrial potential readout, lung cancer cells – cell-based, A549, JC-1 fluorescence, basal, 24 h, 100 nL, profiling panel (AID 1138).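 Note: A549 lung adenocarcinoma cells under basal conditions with no added stimulus; test concentration not given here.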 As to conditions: higher = more signal.
Another test has as its system Lefty1. The test can be described thus: Lefty1 protein binding to printed compounds – biochemical, small-molecule microarray, 635/667 nm fluorescence, primary screen (AID 1139). The conditions noted are these: fluorescence 635/667, higher = more signal.
For test [16], the system named is wheat germ agglutinin (Triticum aestivum), Alexa647-labelled. The experiment in a line: Alexa647-WGA lectin binding to printed small molecules – biochemical, small-molecule microarray, 635/667 nm fluorescence, artefact control for SMM control-protein annotation, profiling panel (AID 1140).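 Note: score merges 667 nm feature emission with signal to noise over triplicate slides.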 The conditions noted are these: WGA-A647 binding, 635 nm fluorescence, higher = more signal.

The target of test [17] is Luciferin 4-monooxygenase (Photinus pyralis) (UniProt P08659). The test can be described thus: inhibition of purified Photinus pyralis luciferase – biochemical, luminescence, purified enzyme, 2006 set, primary screen (AID 1141).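 Note: cell-free assay with purified firefly luciferase at 100 ng per well in PBS; test concentration not given here.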 The conditions noted are these: purified firefly luciferase, SteadyGlo luminescence, 30 min; higher = more signal, called active from +8 up or from −8 down.
Luciferin 4-monooxygenase (Photinus pyralis), sequence (P08659 whole entry, looked up): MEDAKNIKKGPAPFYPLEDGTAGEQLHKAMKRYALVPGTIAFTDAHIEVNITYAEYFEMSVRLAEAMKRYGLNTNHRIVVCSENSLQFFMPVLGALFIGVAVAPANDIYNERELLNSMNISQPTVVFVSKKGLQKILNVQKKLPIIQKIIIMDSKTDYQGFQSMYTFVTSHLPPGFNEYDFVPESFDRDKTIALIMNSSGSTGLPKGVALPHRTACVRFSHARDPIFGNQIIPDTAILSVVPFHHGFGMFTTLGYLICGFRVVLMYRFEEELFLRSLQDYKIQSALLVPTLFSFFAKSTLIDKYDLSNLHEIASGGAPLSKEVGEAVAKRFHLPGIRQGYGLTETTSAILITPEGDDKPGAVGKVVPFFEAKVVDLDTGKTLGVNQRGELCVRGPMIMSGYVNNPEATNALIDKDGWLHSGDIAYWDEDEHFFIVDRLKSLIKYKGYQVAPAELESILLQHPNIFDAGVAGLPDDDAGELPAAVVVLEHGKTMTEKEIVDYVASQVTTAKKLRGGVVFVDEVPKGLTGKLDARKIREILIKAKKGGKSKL

Follistatin (Homo sapiens), sequence (P19883 whole entry, looked up): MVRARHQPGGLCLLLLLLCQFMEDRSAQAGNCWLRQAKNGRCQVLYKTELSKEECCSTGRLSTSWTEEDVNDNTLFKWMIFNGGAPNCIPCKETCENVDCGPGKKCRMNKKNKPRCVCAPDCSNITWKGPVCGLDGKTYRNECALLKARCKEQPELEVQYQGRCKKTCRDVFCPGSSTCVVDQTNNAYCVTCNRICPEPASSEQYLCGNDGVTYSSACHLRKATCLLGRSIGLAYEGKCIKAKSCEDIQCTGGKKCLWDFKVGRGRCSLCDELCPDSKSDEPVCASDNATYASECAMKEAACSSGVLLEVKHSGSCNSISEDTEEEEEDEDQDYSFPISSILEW

On to `CC(CCN1CCc2nc(-c3ccccc3)c(-c3ccccc3)cc2C1)=NOC(C)CN1CCCc2nc(C)c(C)cc21` (stereo not given), for which the composite z-score was 0.682 with Albumin (Bos taurus); 0.233 in test [2]; -0.0278 in test [3]; 0.369 in test [4]; 1.09 in test [5]; 0.506 in test [6]. In addition, the composite z-score in the test with Sam68 (KHDRBS1) was 1.29; in test [7] it was 0.219; in [8], 1.08; in test [9] it was -0.929; in test [10] it was 1.15; in test [11] it was 0.382. In addition, the composite z-score in [12] amounted to 0.96; in test [13], 0.94; in [14], 0.541; in the test with Lefty1, 0.659; in [16], 0.379. For the same compound, in [1], the composite Z-score is 0.944 (inactive). The z-score in [15] was 3.46; in test [17], 0.397 (inactive).

On to `CC(C)CON=C1C[C@@H](O)[C@@H](O)[C@@H]2[C@@H]3C(=O)N(Cc4ccccc4)C(=O)[C@@H]3CC[C@H]12`, for which the composite z-score with Albumin (Bos taurus) is 0.428; in [2], -0.0679; in test [3], -0.122; in test [4], 0.0889; in test [5], 0.211; in test [6], -0.366. For the same compound, the composite z-score was determined as 0.51 in the test with Sam68 (KHDRBS1); 0.447 in test [7]; 0.321 in test [8]; 0.247 in test [9]; 0.502 in test [10]; 0.052 in [11]. Also, the composite z-score amounted to 0.666 in test [12]; 0.363 in test [13]; 0.474 in [14]; 0.669 in the test on Lefty1; 0.134 in [16]. For the same compound, the composite Z-score in test [1] was -0.288 (inactive). Besides, the z-score in test [15] is -1.03; in test [17], 1.14 (inactive).

For the compound `COC(=O)[C@H](C)NC(=O)CCC1CC(OC(=O)NCc2cccc3ccccc23)CC2(CCCC(COC(=O)NCCc3ccccc3OC)O2)O1` (stereo not given in full), the composite z-score was 0.707 with Albumin (Bos taurus); 0.0893 in test [2]; -0.185 in test [3]; 0.548 in [4]; 1.06 in [5]; -0.557 in [6]. Moreover, the composite z-score is 1.3 in the test with Sam68 (KHDRBS1); 0.409 in [7]; 0.917 in [8]; 1.13 in [9]; 1.18 in [10]; 0.656 in test [11]. Moreover, the composite z-score was found to be 0.661 in test [12]; 0.941 in test [13]; 0.544 in test [14]; 0.89 with Lefty1; 0.316 in [16]. In test [1], the composite Z-score is -0.18 (inactive). In addition, the z-score in [15] was -0.358; in [17] it was 0.603 (inactive).

Take `C=CC[C@@H]1C=C[C@H](ON=C2C[C@@H](O)[C@@H](O)[C@@H]3[C@@H]4C(=O)N(CC)C(=O)[C@@H]4CC[C@@H]23)[C@@H](CO)O1`: the composite z-score with Albumin (Bos taurus) is -0.873; in [2], -0.16; in test [3], -0.237; in test [4], 0.452; in test [5], 0.429; in test [6], -0.289. Moreover, the composite z-score in the test on Sam68 (KHDRBS1) was -0.444; in test [7] it was -0.0673; in [8], -1.18; in test [9] it was -2.3; in [10], -1.1; in test [11] it was 0.382. Moreover, the composite z-score is -1.15 in test [12]; -0.707 in test [13]; 0.119 in test [14]; 0.158 in the test with Lefty1; -1.41 in test [16]. For the same compound, the composite Z-score in test [1] was -0.116 (inactive). Also, the z-score in test [15] was -0.992; in test [17], 1.3 (inactive).

`COC(=O)CC=C[C@@H](C)[C@@H](C=NOC[C@@H](O)COCc1ccco1)NS(=O)(=O)c1ccc(C)cc1`: the composite z-score with Albumin (Bos taurus) is -1.17; in [2], -0.169; in test [3], -0.0854; in [4], -0.485; in [5], -1.36; in [6] it was -0.504. Moreover, the composite z-score in the test on Sam68 (KHDRBS1) was -0.866; in [7] it was 1.52; in [8] it was -2.76; in test [9], 0.13; in test [10], -1.94; in test [11], -0.432. For the same compound, the composite z-score was -1.03 in [12]; 1.29 in test [13]; 0.542 in [14]; 0.915 in the test with Lefty1; -0.681 in [16]. The composite Z-score in [1] was -0.553 (inactive). The z-score was -0.383 in test [15] and 0.167 (inactive) in [17].

With `CC(C)=NO[C@H](C)c1cn([C@@H]2COC[C@H]2O)nn1`, the composite z-score with Albumin (Bos taurus) is 0.392; in test [2], 0.0694; in [3], -0.147; in test [4], 0.0793; in [5] it was 0.0027; in test [6] it was 0.191. Besides, the composite z-score in the test with Sam68 (KHDRBS1) was found to be 0.317; in [7] it was 0.655; in [8] it was 0.139; in test [9], 0.106; in [10], 0.661; in test [11], 0.335. Besides, the composite z-score in test [12] is 0.187; in test [13] it was 0.349; in test [14], 0.594; with Lefty1, 0.718; in [16] it was -0.038. In [1], the composite Z-score is -0.679 (inactive). Moreover, the results for the z-score in [15] and in test [17] were 0.027 and 0.0821 (inactive), respectively.

(Values after PubChem BioAssay.)
